Source: PubChem BioAssay (NCATS)
Values joined by “and” are separate entries in the source; they are usually repeats but may differ in a detail not shown here. Equal values may be shown once. Inconclusive results are not listed. A number with no mark means an inactive call. Active and inactive are the calls of the source. Calls come from the whole dose curve.

Tests used:
[1] = biological target: Bile acid receptor (Homo sapiens) (UniProt Q96RI1); experiment: qHTS assay for small molecule agonists of farnesoid X receptor signaling (AID 588527); settings: HEK293T FXR-UAS-bla, beta-lactamase ratio, 16 h; activation: active compounds read high;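 note: series mostly up to about 77 µM; 0% = vehicle basal and 100% = reference agonist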
Procedure, shortened: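 Agonist-mode beta-lactamase reporter in GeneBLAzer FXR-UAS-bla HEK293T cells, titration up to 92 uM, 16 h exposure at 37 C, CCF4 fluorescence. Response scaled to DMSO (0%) and 100 uM chenodeoxycholic acid (100%), then Hill-fitted for EC50 and efficacy.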

[2] = biological target: Peroxisome proliferator-activated receptor delta (Homo sapiens) (UniProt Q03181); experiment: qHTS assay for small molecule agonists of peroxisome proliferator-activated receptor delta signaling (AID 588534);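 note: 0% = DMSO basal wells and 100% = positive control agonist at 10 µM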
Procedure, shortened: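 Agonist-mode qHTS; reporter cells, 5 hrs 37 C pre-incubation; compound titration, 18 hrs 37 C; CCF4 dye, 2 hrs RT; fluorescence read. EC50/efficacy via Hill fit.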

Sequence of Peroxisome proliferator-activated receptor delta (Homo sapiens) (Q03181 whole entry, looked up): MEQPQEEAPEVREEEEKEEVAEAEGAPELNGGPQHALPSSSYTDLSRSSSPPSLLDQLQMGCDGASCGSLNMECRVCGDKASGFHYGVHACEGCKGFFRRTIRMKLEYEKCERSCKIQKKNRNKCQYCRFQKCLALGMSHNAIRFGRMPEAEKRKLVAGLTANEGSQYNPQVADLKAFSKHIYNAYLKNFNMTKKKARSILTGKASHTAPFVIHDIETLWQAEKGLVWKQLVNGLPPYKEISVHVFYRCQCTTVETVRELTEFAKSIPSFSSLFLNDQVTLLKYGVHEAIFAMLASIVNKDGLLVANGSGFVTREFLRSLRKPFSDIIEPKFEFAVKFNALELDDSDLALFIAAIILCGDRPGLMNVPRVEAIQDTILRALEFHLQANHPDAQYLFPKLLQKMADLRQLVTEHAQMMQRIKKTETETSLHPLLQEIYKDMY
Sequence of Bile acid receptor (Homo sapiens) (Q96RI1 whole entry, looked up): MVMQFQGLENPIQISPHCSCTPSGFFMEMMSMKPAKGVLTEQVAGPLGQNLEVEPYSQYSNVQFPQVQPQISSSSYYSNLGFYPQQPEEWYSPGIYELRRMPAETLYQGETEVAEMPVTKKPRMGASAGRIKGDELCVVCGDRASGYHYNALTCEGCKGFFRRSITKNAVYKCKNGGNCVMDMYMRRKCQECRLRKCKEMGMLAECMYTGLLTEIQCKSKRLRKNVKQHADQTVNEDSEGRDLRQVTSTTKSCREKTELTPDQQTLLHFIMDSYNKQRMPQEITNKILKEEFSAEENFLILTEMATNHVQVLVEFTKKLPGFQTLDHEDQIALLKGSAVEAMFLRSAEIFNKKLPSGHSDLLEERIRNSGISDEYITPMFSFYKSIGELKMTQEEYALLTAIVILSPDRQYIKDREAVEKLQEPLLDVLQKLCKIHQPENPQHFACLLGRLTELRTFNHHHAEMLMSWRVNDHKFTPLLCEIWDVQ

Row | Compound | activation [1] | outcome [2]
1 | CCCCCCCCCCCCCCN | 2.17% | inactive
2 | CCCCCCCC/C=C\CCCCCCCC(=O)N(CCO)CCO | 0.527% | inactive
3 | NCCCCCCCCCCC(=O)O | 1.65% | inactive
4 | OC1CCC(C2CCCCC2)CC1 (stereo not given) | 0.637% | inactive
5 | Cc1cc(C)cc(N)c1 | -1.69% | inactive
6 | CCCCCCCC/C=C\CCCCCCCC(=O)O | -0.994% and -1.49% | inactive
7 | COc1cccc2sc(N)nc12 | -1.11% | inactive
8 | Cn1c(=O)[nH]c(=O)n(C2CCC(O)CC2)c1=O (stereo not given) | -4.56% | inactive
9 | O=c1n(CCO)c(=O)n(CCO)c(=O)n1CCO | 0.713% | inactive
10 | CCCCCCC(O)CCCCCCCCCCC(=O)O (stereo not given) | 3.12% | inactive
11 | CCCCCCCC[Si](Cl)(Cl)Cl | 0.799% | inactive
12 | O=S(=O)(O)c1cc(S(=O)(=O)O)c2c(N=Nc3ccccc3)c(O)ccc2c1 | 2.46% | inactive
13 | Nc1cnn([C@@H]2O[C@H](CO)[C@@H](O)[C@H]2O)c(=O)n1 | -2.94% | inactive
14 | Cc1ccc2oc(=O)ccc2c1 | 0.64% and 1.95% | inactive
15 | CC(COCC(C)OC(=O)c1ccccc1)OC(=O)c1ccccc1 (stereo not given) | 3.09% | inactive
16 | CCCCCCCCCCCCCCCCCCN | 1.62% | inactive
17 | C=C(C)C(=O)OCCCCCC | -1.11% | inactive
18 | CCC(=O)/C=C/C1C(C)=CCCC1(C)C (stereo not given) | -0.845% | inactive
19 | CC(=O)c1c(C)c([N+](=O)[O-])c(C(C)(C)C)c([N+](=O)[O-])c1C | 1.55% | inactive
20 | CCC(C)(C)OC | 0.74% | inactive

Row | Compound | activation [1] | outcome [2]
21 | Nc1nc(-c2ccccc2)cs1 | 2.42% | inactive
22 | CC(=O)Nc1ccc(N)cc1 | 1.67% | inactive
23 | COc1cc(-c2ccc(N=C=O)c(OC)c2)ccc1N=C=O | 0.158% | inactive
24 | Cc1ccc(S(N)(=O)=O)cc1 | 0.771% and -1.64% | inactive
25 | Cc1ccc2c(c1[N+](=O)[O-])C(=O)c1ccccc1C2=O | -4.5% | inactive
26 | CCCCCCCCC1CO1 (stereo not given) | 0.755% | inactive
27 | O=C(O)CCCCCCCCCCC(=O)O | -2.26% | inactive
28 | Clc1ccccn1 | -2.48% | inactive
29 | Cc1ccc(C(=O)c2ccccc2)cc1 | -0.352% | inactive
30 | O=C(Cl)c1cccc([N+](=O)[O-])c1 | -3.83% | inactive
31 | CC(=O)CC(=O)Nc1ccccc1 | 0.0824% and -0.252% | inactive
32 | CCCCOCCOCCOC(=O)CCCCC(=O)OCCOCCOCCCC | 3.42% | inactive
33 | CC1(C)CC(NCCCCCCNC2CC(C)(C)NC(C)(C)C2)CC(C)(C)N1 | 5.33% | inactive
34 | Cc1ccc(C#N)cc1 | -2.61% | inactive
35 | CN(C)c1nc(=O)n(C2CCC(O)CC2)c(=O)n1C (stereo not given) | 2.83% | inactive
36 | CC(Cl)(Cl)C(=O)OCCOc1cc(Cl)c(Cl)cc1Cl | 0.229% | inactive
37 | O=[N+]([O-])c1ccc(NCCO)c(OCCO)c1 | -1.27% | inactive
38 | CCOCCOCCOC(C)=O | -3.45% | inactive
39 | CNc1nc(=O)n(C2CCC(O)CC2)c(=O)n1C (stereo not given) | 2.07% | inactive
40 | CN(C)CCOCCN(C)C | -0.638% | inactive

Row | Compound | activation [1] | outcome [2]
41 | Cc1ccc(Cl)cc1N | -2.98% | inactive
42 | Cn1sccc1=O | 1.01% | inactive
43 | COC(=O)c1c(Cl)nn(C)c1S(=O)(=O)NC(=O)Nc1nc(OC)cc(OC)n1 | 3.79% | inactive
44 | O=Cc1cccc(Br)c1 | -4.69% | inactive
45 | Nc1ncnc2c1ncn2[C@H]1CC[C@@H](CO)O1 | 0.029% and -3.36% | inactive
46 | Nc1cc(Cl)c(N)c(Cl)c1 | -3.48% | inactive
47 | C[Si](C)(Cl)[Si](C)(C)Cl | 0.0904% | inactive
48 | CN(CCO)CC(O)Cn1cnc2c1c(=O)n(C)c(=O)n2C (stereo not given) (tested in a mixture with another compound) | 1.67% | inactive
49 | Cc1ccccc1C(N)=O | 2.86% | inactive
50 | C=CCCCCCCC=C | -0.711% | inactive
51 | CCCCCCCCCCCCCCCO | -2.39% | inactive
52 | O=C(O)c1ccccc1[N+](=O)[O-] | -1.37% | inactive
53 | Cc1cc(C)cc([N+](=O)[O-])c1 | -0.797% | inactive
54 | CC(C)=CCC[C@@H](C)[C@H]1CC[C@@]2(C)C3=C(CC[C@]12C)[C@@]1(C)CC[C@H](O)C(C)(C)[C@@H]1CC3 | -5.29% | inactive
55 | C[Si](C)(C)O[Si](C)(C)C | -0.871% | inactive
56 | CCOc1cc(OCC)c(C(C)=O)cc1OCC | 0.582% | inactive
57 | CCCCC(CC)COC(=O)c1ccc(C(=O)OCC(CC)CCCC)cc1 (stereo not given) | 2.72% | inactive
58 | CC1=C(/C=C/C(C)=C/C=C/C(C)=C/C=O)C(C)(C)CCC1 | 23.6% | inactive
59 | COC(=O)c1ccc(CNS(C)(=O)=O)cc1S(=O)(=O)NC(=O)Nc1nc(OC)cc(OC)n1 | -2.61% | inactive
60 | CCNc1ccccc1 | -3.11% | inactive
